Screening data deposited in PubChem BioAssay by several laboratories.
This is a sample that favours compounds with a hit; in the whole collection about 3.8% have one here.
proKLK7 act: proKLK7 zymogen activators, primary screen, biochemical, fluorescence intensity | activation, % at 7 µM | purified proKLK7, EDANS-DABCYL substrate fluorescence; 100% is mature enzyme control, 0% vehicle | Kallikrein-7 (Homo sapiens), P49862 | AID 652039, 2013 | hit rate 0.9% among 370,000;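 active means activation above the mean of all tested compounds plus 3 SD, computed per campaign excluding outliers beyond control limits, cut at about 13% in these data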
Target sequence (P49862 whole entry, looked up): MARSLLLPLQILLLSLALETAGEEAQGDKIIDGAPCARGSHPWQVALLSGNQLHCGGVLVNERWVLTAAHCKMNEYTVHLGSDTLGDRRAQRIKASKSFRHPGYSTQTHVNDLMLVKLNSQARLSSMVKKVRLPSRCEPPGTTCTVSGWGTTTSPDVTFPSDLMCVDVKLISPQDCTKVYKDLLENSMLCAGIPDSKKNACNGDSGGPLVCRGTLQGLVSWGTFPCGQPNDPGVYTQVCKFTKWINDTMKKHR
Ecoli rRNA inh: reduced GFP signal of wild-type E. coli, primary screen, bacterial rRNA inhibitor project, GFP/RFP fluorescence, OD600, single point | E. coli WT GFP vs humanized-ribosome RFP mutants, 24 h; hits give low values; DMSO median 0, no signal -100 | GFP signal change (wild-type ribosome), % (no concentration beside the values) | hit rate 1.6% among 350,000;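 active means significant combined selectivity score with lowered wild-type GFP, culture density cut under 30%, mutant RFP and density less affected; inactive means any of these conditions unmet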
ADAM17 inh: ADAM17 inhibitors, primary screen, biochemical, QFRET. recombinant ADAM17, EDANS/DABCYL FRET peptide cleavage. inhibition, % at 6.95 µM. hit rate 0.83% among 370,000. AID 720648, 2013;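 active means inhibition above the mean of compounds lying between control limits plus 3 SD, set per campaign, cut at about 8.5% in these data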;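 further: 0% = DMSO-only wells as the low control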
ADAM10 inh: human ADAM10 inhibitors, primary screen, biochemical, QFRET, HTS; inhibition, % at 7 µM; hit rate 0.62% among 370,000; recombinant ADAM10, EDANS/DABCYL FRET peptide cleavage, 3 h; Disintegrin and metalloproteinase domain-containing protein 10 (Homo sapiens), O14672;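 active means inhibition above a per-campaign cutoff equal to the mean of compounds falling between control-based bounds plus 3 SD, cut at about 20% in these data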;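 further: 0% = DMSO wells while the 100% control is not disclosed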
FGF22 binding-1: binders of human FGF22 protein, primary screen, FGF22 synaptogenesis inhibitor project, biophysical, thermal shift, single point; Fibroblast growth factor 22 (Homo sapiens), Q9HCT0; recombinant FGF22 thermal shift, SYPRO orange fluorescence; percent of sucrose octasulfate shift, DMSO zero; activity (Tm shift, normalised), % at 9.99 µM; hit rate 1.5% among 340,000;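 active means mean Tm shift, scaled 0 neutral to 100 positive control, at about 1.3% or above, every replicate too, limit read from the data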
Target sequence (Q9HCT0 whole entry, looked up): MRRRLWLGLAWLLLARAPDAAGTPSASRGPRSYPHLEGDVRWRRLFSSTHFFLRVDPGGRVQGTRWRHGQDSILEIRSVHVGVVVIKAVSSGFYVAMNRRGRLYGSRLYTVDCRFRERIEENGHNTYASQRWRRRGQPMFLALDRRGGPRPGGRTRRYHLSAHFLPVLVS
FGF22 binding-2: binders of human FGF22 protein, dose response, FGF22 synaptogenesis inhibitor project, biophysical, thermal shift, cherry-pick retest; shares compounds with FGF22 binding-1; recombinant FGF22 thermal shift, SYPRO orange fluorescence; thermal shift activity, °C (ΔTm) at 38 µM; hit rate 2% among 1,000; AID 720646, 2013;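 active means fitted rise in melting shift crosses a set limit at or below the top valid dose tested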
SYPRO no-protein: compound-only thermal shift signal without protein, dose response, artefact control for FGF22 binder project, biochemical, cherry-picked samples, RT-PCR instrument; AID 743019, 2013; hit rate 2% among 1,000; compound-only SYPRO orange thermal shift counter-screen, no protein; shares compounds with FGF22 binding-1; AC50, µM (series often up to 38 µM);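 active means rising signal whose fitted curve reaches the 0.54 level within the top valid dose, showing a melting point, actives reach about 13 µM in these data; inactive means the rest, including activity in the opposite direction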; further: value is where the raw curve crosses a fixed level and not half-maximal
* marks the source's active call; other numbers are inactive results; ! = a repeat was not active; [ ] = remark or other dose.

What do the screens show for `C[C@H]1CCCCO[C@@H](CN(C)C(=O)NC2CCCCC2)[C@@H](C)CN([C@@H](C)CO)C(=O)c2cc(NS(=O)(=O)c3ccccc3)ccc2O1`?
Ecoli rRNA inh: -2; FGF22 binding-1: -1

What do the screens show for `Cc1cc(C)cc(N(CC(=O)NC2CCC(C)CC2)S(=O)(=O)c2c(C)noc2C)c1` (stereo unspecified)?
proKLK7 act: 0; Ecoli rRNA inh: -4; ADAM17 inh: -1; ADAM10 inh: -22; FGF22 binding-1: 1.4*; FGF22 binding-2: -0.055; SYPRO no-protein: inactive

Results for COc1cccc2c(=O)c(C(=O)NCc3cccs3)c[nH]c12 ?
proKLK7 act: 3; ADAM17 inh: -91; ADAM10 inh: -358

Results for O=C(N/N=C/c1c[nH]c2ccccc12)C1CC1c1ccccc1 (stereo unspecified) ?
proKLK7 act: 1; Ecoli rRNA inh: -28*; ADAM17 inh: 1; ADAM10 inh: 5; FGF22 binding-1: 1.5*; FGF22 binding-2: 0.036; SYPRO no-protein: inactive

Results for Cc1ccc(CCNc2ncnc(Cl)c2N)cc1 ?
proKLK7 act: -1; Ecoli rRNA inh: 1; ADAM17 inh: -1; ADAM10 inh: -15; FGF22 binding-1: 1.7*; FGF22 binding-2: -0.12; SYPRO no-protein: inactive

What do the screens show for `COc1ccc(NC(=O)Cc2ccccc2)cn1`?
proKLK7 act: 0; Ecoli rRNA inh: 19; ADAM17 inh: 1; ADAM10 inh: 2; FGF22 binding-1: 0

What do the screens show for `COc1ccc(C2CC(c3ccccc3)=NN2c2ccc(N)cc2)cc1` (stereo unspecified)?
proKLK7 act: -2; Ecoli rRNA inh: -22; ADAM17 inh: -30; ADAM10 inh: -35; FGF22 binding-1: 0

Results for COc1cccc(NC(=O)OCCN2CCN(Cc3ccccc3)CCC2=O)c1 ?
proKLK7 act: 1; Ecoli rRNA inh: 8; ADAM17 inh: -2; ADAM10 inh: 1; FGF22 binding-1: 1.5*; FGF22 binding-2: 0.16; SYPRO no-protein: inactive

How did Cc1cnc(CN2CCc3c([nH]c4ccccc34)C2CC(C)C)[nH]1 (stereo unspecified) do in these assays?
proKLK7 act: 5; Ecoli rRNA inh: -6; ADAM17 inh: -19; ADAM10 inh: -48; FGF22 binding-1: 43*

How did COC(=O)C[C@H]1CC[C@H]2[C@@H](COc3ccc(NC(=O)Nc4ccccc4C)cc3C(=O)N2C)O1 do in these assays?
Ecoli rRNA inh: -1; FGF22 binding-1: 0

How did C[C@H]1CN([C@@H](C)CO)C(=O)c2cc(NS(=O)(=O)c3cccs3)ccc2O[C@H]1CN(C)S(=O)(=O)c1cccs1 do in these assays?
Ecoli rRNA inh: -4

What do the screens show for `COc1ccc(CC(=O)Nc2ccc(C)c(S(=O)(=O)N3CCCCCC3)c2)cc1`?
proKLK7 act: 0; Ecoli rRNA inh: 1; ADAM17 inh: -4; ADAM10 inh: -8; FGF22 binding-1: 1

Results for O=C(N[C@H]1CC[C@@H](CCNS(=O)(=O)c2ccc(F)cc2)O[C@H]1CO)c1ccccn1 ?
Ecoli rRNA inh: 0; FGF22 binding-1: 1.4*; FGF22 binding-2: 0.003[42 µM]; SYPRO no-protein: inactive

What do the screens show for `O=S(=O)(Nc1ccccc1OC(F)F)c1ccc(S(=O)(=O)N2CCCC2)cc1`?
proKLK7 act: 0; Ecoli rRNA inh: -13; ADAM17 inh: 0; ADAM10 inh: -3; FGF22 binding-1: 3.2*; FGF22 binding-2: -0.032; SYPRO no-protein: inactive

What do the screens show for `OCCNCCCCSc1ccc(Cl)cc1`?
proKLK7 act: 0; Ecoli rRNA inh: 3; ADAM17 inh: 0; ADAM10 inh: -4; FGF22 binding-1: 0
